# Active and inactive are the calls of the source.
# Tests used:
# [1] = tested on: Plasmodium falciparum Sir2 (PF13_0152, Sir2A); experiment: pfSir2 binders on small-molecule microarrays, primary screen, biochemical, small-molecule microarray, 635 nm fluorescence (AID 1098); details: small-molecule microarray binding, fluorescence 635 nm; higher = more signal;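 note: score merges spot fluorescence intensity with its signal-to-noise ratio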
# [2] = small-molecule microarray binders of probe aDKK1, primary screen, biochemical, biotinylated probe, 635/667 nm fluorescence (AID 1099); details: higher = more signal;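 note: score merges 667nm spot fluorescence with signal to noise across triplicate slides; reference of the scale not given here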
# [3] = small-molecule microarray binders of probe aCHRDL2, primary screen, biochemical, biotinylated probe, 635/667 nm fluorescence (AID 1100); details: higher = more signal
# [4] = splicing luciferase reporter signal modulators, primary screen, spliceosome inhibition project, cell-based, HEK293, splice +/- reporter (AID 1101); details: luminescence, 24 h, higher = more signal, called active from +8 up or from −8 down;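 note: HEK293 cells carrying a splicing-competent luciferase reporter gene; test concentration not given here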
# [5] = target: Fibroblast growth factor 10 (Homo sapiens) (UniProt O15520); experiment: FGF10 binders on small-molecule microarrays, primary screen, biochemical, small-molecule microarray, 635 nm fluorescence (AID 1102); details: FGF10 binding, fluorescence 635 nm, higher = more signal
# [6] = tested on: glycogen synthase kinase-3 (GSK3A per assay name; protocol says GSK3B); experiment: GSK3 binders on small-molecule microarrays, primary screen, biochemical, small-molecule microarray, 635 nm fluorescence, GSK3A (AID 1103); details: small-molecule microarray binding, fluorescence 635 nm; higher = more signal; note: the record names both GSK3A and GSK3B
# [7] = target: Epidermal growth factor receptor (Homo sapiens) (UniProt P00533); experiment: EGFR binders on small-molecule microarrays, primary screen, biochemical, small-molecule microarray, 635 nm fluorescence (AID 1104); details: EGFR binding, higher = more signal;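 note: score merges 667 nm emission intensity with spot signal to noise over triplicate slides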
# [8] = target: Follistatin-related protein 3 (Homo sapiens) (UniProt O95633); experiment: FSTL3 binders on small-molecule microarrays, primary screen, biochemical, small-molecule microarray, 635 nm fluorescence (AID 1105); details: FSTL3 binding, higher = more signal;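 note: score merges emission near 667 nm and signal to noise per printed spot across three slides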
# [9] = target: Dickkopf-related protein 1 (Homo sapiens) (UniProt O94907); experiment: DKK1 binders on small-molecule microarrays, primary screen, biochemical, small-molecule microarray, 635 nm fluorescence scan (AID 1106); details: DKK1 binding, higher = more signal;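 note: score merges emission near 667 nm with signal to noise over three replicate slides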
# [10] = tested on: Inhibin beta A chain (activin A); experiment: INHBA (activin A) binders on microarrays, primary screen, biochemical, small-molecule microarray, 635 nm fluorescence scan (AID 1107); details: small-molecule microarray binding, higher = more signal;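 note: mouse activin A protein probed at 4.33 µg/mL on printed slides; score merges bound-protein fluorescence near 667 nm with spot signal-to-noise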
# Sequence of Epidermal growth factor receptor (Homo sapiens) (P00533 whole entry, looked up): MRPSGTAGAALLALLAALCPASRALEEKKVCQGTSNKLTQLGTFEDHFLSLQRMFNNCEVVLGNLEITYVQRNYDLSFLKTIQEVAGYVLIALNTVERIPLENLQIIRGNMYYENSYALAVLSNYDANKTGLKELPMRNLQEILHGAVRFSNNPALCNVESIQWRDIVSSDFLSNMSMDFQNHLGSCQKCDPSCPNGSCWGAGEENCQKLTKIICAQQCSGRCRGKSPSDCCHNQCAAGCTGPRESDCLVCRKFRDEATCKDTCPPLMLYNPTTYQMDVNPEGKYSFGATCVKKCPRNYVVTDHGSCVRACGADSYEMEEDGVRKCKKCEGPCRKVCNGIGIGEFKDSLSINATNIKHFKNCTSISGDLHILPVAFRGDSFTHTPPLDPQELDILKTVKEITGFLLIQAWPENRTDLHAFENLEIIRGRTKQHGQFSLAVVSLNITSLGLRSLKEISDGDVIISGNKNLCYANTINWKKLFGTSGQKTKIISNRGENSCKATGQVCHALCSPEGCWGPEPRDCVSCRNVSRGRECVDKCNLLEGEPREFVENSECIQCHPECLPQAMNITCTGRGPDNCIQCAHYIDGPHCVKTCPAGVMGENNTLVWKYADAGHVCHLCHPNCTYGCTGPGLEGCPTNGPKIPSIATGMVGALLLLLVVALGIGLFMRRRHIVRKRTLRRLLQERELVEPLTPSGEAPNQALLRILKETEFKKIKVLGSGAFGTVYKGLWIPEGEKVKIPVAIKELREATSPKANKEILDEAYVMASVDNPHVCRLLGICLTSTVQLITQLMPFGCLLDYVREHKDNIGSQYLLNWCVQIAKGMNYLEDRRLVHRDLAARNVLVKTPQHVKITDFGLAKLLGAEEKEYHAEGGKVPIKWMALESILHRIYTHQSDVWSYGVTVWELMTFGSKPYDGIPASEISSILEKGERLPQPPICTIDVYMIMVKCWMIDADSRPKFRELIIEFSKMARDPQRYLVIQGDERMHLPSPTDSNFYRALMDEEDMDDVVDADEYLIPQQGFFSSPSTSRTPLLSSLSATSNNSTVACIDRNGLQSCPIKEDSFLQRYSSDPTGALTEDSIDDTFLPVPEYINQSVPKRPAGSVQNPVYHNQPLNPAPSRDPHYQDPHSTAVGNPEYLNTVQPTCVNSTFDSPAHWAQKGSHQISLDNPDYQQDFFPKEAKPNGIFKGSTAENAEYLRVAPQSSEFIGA
# Sequence of Dickkopf-related protein 1 (Homo sapiens) (O94907 whole entry, looked up): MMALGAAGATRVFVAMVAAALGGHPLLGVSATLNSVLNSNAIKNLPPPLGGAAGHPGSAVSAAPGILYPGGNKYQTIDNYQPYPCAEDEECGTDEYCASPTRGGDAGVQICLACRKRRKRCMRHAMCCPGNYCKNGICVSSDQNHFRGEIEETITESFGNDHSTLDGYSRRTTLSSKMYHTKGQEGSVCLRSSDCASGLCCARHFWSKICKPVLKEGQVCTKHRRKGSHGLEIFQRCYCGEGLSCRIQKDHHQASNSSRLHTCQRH
# Sequence of Fibroblast growth factor 10 (Homo sapiens) (O15520 whole entry, looked up): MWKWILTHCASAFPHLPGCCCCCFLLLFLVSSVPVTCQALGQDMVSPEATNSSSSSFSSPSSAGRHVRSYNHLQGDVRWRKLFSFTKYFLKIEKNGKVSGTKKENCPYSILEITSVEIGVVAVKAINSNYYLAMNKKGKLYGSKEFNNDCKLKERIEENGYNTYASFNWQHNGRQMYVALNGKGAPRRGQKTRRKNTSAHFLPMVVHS
# Sequence of Follistatin-related protein 3 (Homo sapiens) (O95633 whole entry, looked up): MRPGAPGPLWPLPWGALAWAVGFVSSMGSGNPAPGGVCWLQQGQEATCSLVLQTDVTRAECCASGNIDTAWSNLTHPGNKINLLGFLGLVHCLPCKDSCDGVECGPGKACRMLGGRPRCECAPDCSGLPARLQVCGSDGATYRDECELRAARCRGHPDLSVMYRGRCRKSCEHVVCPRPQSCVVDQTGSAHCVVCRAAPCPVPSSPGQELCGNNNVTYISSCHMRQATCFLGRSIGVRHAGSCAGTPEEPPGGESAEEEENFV
Compound,composite z-score [1],composite z-score [2],composite z-score [3],z-score [4],composite z-score [5],composite z-score [6],composite z-score [7],composite z-score [8],composite z-score [9],composite z-score [10]
COc1ccc([Si](C)(C)[C@H]2[C@H](CCO)O[C@@]3(C(=O)N(Cc4ccc(N5C(=O)c6ccccc6Oc6ccccc65)cc4)c4ccccc43)[C@@H]2C)cc1,0.094,-0.0509,0.477,-0.964 (inactive),-0.94,-1.96,-0.732,-1.25,-1.02,-0.917
C=C(COC)C(=O)CC[C@H](OC(=O)c1cccnc1)c1ccc(CO)o1,1.44,-0.424,-0.686,0.591 (inactive),0.905,0.596,0.393,1.3,1.42,0.488
CCCCCCCCCCC(O)C1C=CC2C(=O)N(C)C(=O)C2N1Nc1cc(OC)c(OC)c(OC)c1 (stereo not given),1.05,0.571,0.858,0.271 (inactive),-0.471,-1.29,-0.637,-1.29,-0.939,1.18
CC(C)C(CO)N1C(=O)[C@@H]2[C@H]3C(=O)OCC=C[C@H]3OC23C=CCN(C(C)(C)C)C(=O)[C@@H]13 (stereo not given in full),1.45,-0.293,-0.348,0.454 (inactive),-1.07,-1.57,-0.257,-0.21,-0.181,0.83
C=CC1c2cc(O)c(OC)cc2CCN1Cc1ccc([N+](=O)[O-])o1 (stereo not given),1.19,0.819,0.826,-0.109 (inactive),0.367,-0.128,-0.841,-0.15,-0.641,0.87
CN(C)CCCNC(=O)[C@@H]1c2ccccc2C(=O)N(C2CCCCC2)[C@H]1c1ccc(CO)cc1,1.37,0.229,0.11,1.39 (inactive),1.43,1.32,0.758,1.53,1.15,0.106
CC(C)c1ccc(NN2C(C(O)Cc3ccccc3)C=CC3C(=O)N(c4ccccc4)C(=O)C32)cc1 (stereo not given),0.587,0.655,0.811,-0.469 (inactive),0.932,1.04,0.399,1.26,0.241,-0.323
CC=CC(O)C1C=CC2C(=O)NC(=O)C2N1Nc1ccccn1 (stereo not given),0.733,-0.0419,-0.185,1.12 (inactive),0.22,0.717,0.673,0.6,0.697,1.25
O=C1O[C@H](c2ccccc2)[C@H](c2ccccc2)N2[C@H]1[C@@H](C(=O)Nc1nc3ccccc3s1)[C@]1(C(=O)Nc3ccc(C#CC4=CCCCC4)cc31)[C@H]2c1ccc(O)cc1,1.52,-0.0399,0.115,-1.31 (inactive),0.588,1.22,0.308,0.842,0.188,0.533
C=C[C@H](C)[C@H](OC(=O)Nc1ccc(OC)cc1)c1ccc(OCCO)cc1,0.515,-0.115,0.931,-0.921 (inactive),-1.12,-0.78,-2.13,-0.844,-1.28,-0.801
CC(C)C[C@@H]1NC(=O)[C@@]23C(=O)N[C@@H](Cc4ccccc4)C2[C@H](C)[C@@]2(C)O[C@H]2C3/C=C/C/C=C\CNC(=O)[C@@H](C)NC1=O (stereo not given in full),1.72,-0.416,-0.601,-1.34 (inactive),-0.052,-0.608,0.401,0.331,0.431,1.27
CC(C)C[C@@H]1NC(=O)[C@H]2C[C@@H](C(=O)NCCCCCN)[C@@H](c3cccc(OCCO)c3)N2C1=O,0.481,0.206,0.235,-1.76 (inactive),-0.361,-0.389,0.125,-0.348,0.183,-0.762
C=CCNC(=O)[C@@H]1[C@H]2C(=O)O[C@H](c3ccccc3)[C@H](c3ccccc3)N2[C@H](c2ccc(O)cc2)[C@@]12C(=O)N(C(=O)OCCOC)c1ccc(C#CCCO)cc12,1.25,0.373,0.42,-0.591 (inactive),1.37,1.04,0.683,1.12,0.921,0.616
CN1C=C(C(=O)OCCS(C)(=O)=O)C(C(=O)OCCS(C)(=O)=O)=CC(c2ccc(CO)cc2)=CC1c1cccs1 (stereo not given),0.76,0.162,0.102,0.497 (inactive),0.588,0.499,0.294,0.226,-0.0496,1.47
[N-]=[N+]=NCc1ccccc1[C@H]1OC(c2ccc(OCCCO)cc2)=N[C@@]1(Cc1ccccc1)C(=O)NCCN1CCOCC1,1.23,-0.378,0.75,-1.06 (inactive),1.43,1.21,0.446,1.07,0.0815,0.768
CCCC=C(CCC)[C@@H](NC(=O)CCc1ccccc1)c1ccc(C(F)(F)F)cc1,1.08,0.256,0.995,-1.57 (inactive),0.527,1.28,0.0694,0.574,-0.429,0.724

Compound,composite z-score [1],composite z-score [2],composite z-score [3],z-score [4],composite z-score [5],composite z-score [6],composite z-score [7],composite z-score [8],composite z-score [9],composite z-score [10]
C=CCNC(=O)[C@@H]1[C@H]2C(=O)O[C@H](c3ccccc3)[C@H](c3ccccc3)N2[C@H](c2ccc(OCCO)cc2)[C@@]12C(=O)N(C(=O)OCCOC)c1ccc(C#CCCO)cc12,1.12,-0.0139,0.171,-1.53 (inactive),0.637,1.28,0.635,1.24,0.646,0.63
COCC(=C=CC[C@H](O)c1cccc(OCCO)c1)C[C@H](O)COCc1ccccc1,1.66,0.39,-0.121,0.13 (inactive),1.17,0.677,-0.751,0.0438,-0.529,1.03
CC(C)CNC(=O)[C@@H]1c2ccccc2C(=O)N(C2CCCCC2)[C@H]1c1ccc(CO)cc1,1.65,0.477,0.962,-1.25 (inactive),-0.0953,0.185,-0.602,-0.333,-0.308,0.0986
CN(C)C(=O)[C@@]1(CCC(=O)OC(C)(C)C)N=C(c2ccc(OCCCO)cc2)O[C@H]1c1ccccc1CN=[N+]=[N-],1.6,0.473,0.724,0.277 (inactive),0.965,-0.416,-0.341,0.442,-0.695,-0.0415
C=C(C(=O)CC[C@@H](OC(=O)c1ccccc1-c1ccccc1C(=O)O)c1ccccc1OCCO)C(C)C,1.07,-0.232,-0.463,1.58 (inactive),1.53,0.645,0.354,1.38,0.73,1.26
COC(=O)[C@@]1(Cc2ccccc2)[C@H]2c3cc(C(=O)N(C)C)n(CCn4cc([N+](=O)[O-])nc4C)c3C[C@H]2CN1C(=O)c1ccccc1,1.72,-0.262,0.436,-0.106 (inactive),0.937,0.793,0.355,0.444,0.0356,0.581
C=CCNC(=O)[C@H]1[C@@H]2C(=O)O[C@@H](c3ccccc3)[C@@H](c3ccccc3)N2[C@@H](c2ccc(OCCO)cc2)[C@]12C(=O)Nc1ccc(C#CCNC(N)=O)cc12,1.2,0.867,1.05,-0.595 (inactive),1.13,0.332,-0.471,0.65,0.0352,0.624
[N-]=[N+]=NCc1ccccc1[C@H]1OC(c2ccc(OCCCO)cc2)=N[C@@]1(CCS(=O)(=O)c1ccccc1)C(=O)NCc1ccccc1,1.26,1.65,0.743,0.118 (inactive),1.06,1.29,0.333,0.819,-0.0778,0.447
C=C(/C(=C/C[C@@H](OC(C)=O)c1ccc(CO)o1)c1cc(C(=O)OC)ccc1OC)C(C)C,0.12,-0.22,-0.256,0.227 (inactive),1.02,0.469,-0.132,0.347,0.251,0.995
CCOC(=O)C1=CCC(c2ccccc2)N(S(=O)(=O)c2ccc([N+](=O)[O-])cc2)C1 (stereo not given),-0.0755,0.36,0.507,-0.33 (inactive),-0.16,0.265,0.0475,0.163,-0.115,0.918
NC(=O)[C@H]1[C@@H]2C(=O)O[C@@H](c3ccccc3)[C@@H](c3ccccc3)N2[C@@H](c2ccc(O)cc2)[C@]12C(=O)Nc1ccccc12,0.845,-0.352,0.561,-0.0764 (inactive),-1.07,-1.69,-1.15,-1.51,-1.34,-1.11
COCCOC(=O)N1C(=O)[C@@]2(c3cc(C#CCC(C(=O)OC)C(=O)OC)ccc31)[C@H](c1ccc(O)cc1)N1[C@H](c3ccccc3)[C@H](c3ccccc3)OC(=O)[C@H]1[C@@H]2C(=O)NC[C@H](O)c1ccccc1,0.542,0.362,0.181,0.579 (inactive),0.681,0.882,0.335,0.602,0.148,0.466
CC(C)C[C@@H]1NC(=O)[C@@H]2C[C@H](C(=O)NCCCCCC[N+](C)(C)C)[C@H](c3cccc(OCCO)c3)N2C1=O,1.78,-0.294,0.512,-0.261 (inactive),0.225,0.221,-0.138,-0.168,0.449,0.327
CCOC(=O)C1=C[C@@H](C(C)(C)C)N(S(=O)(=O)c2ccc(C)cc2)[C@H]1c1cccc(Cl)c1,0.758,0.821,0.182,-0.517 (inactive),0.907,1.31,0.427,1.36,0.0675,-0.213
CC(C)[C@H]1NC(=O)[C@@]23C(=O)N[C@@H](Cc4ccccc4)C2[C@H](C)[C@@]2(C)O[C@H]2C3/C=C/C/C=C\CNC(=O)[C@H](Cc2ccccc2)NC1=O (stereo not given in full),0.205,-0.38,-0.481,0.0723 (inactive),1.37,1.08,0.512,1.44,0.336,1.12
C=CCC(OC(C)=O)[C@@H]1[C@@H](N(Cc2cccc3ccccc23)C(=O)Cc2ccc(F)cc2)c2cc(OCCCO)ccc2N1C(=O)c1ccc(-c2ccccc2)cc1 (stereo not given in full),-0.171,0.592,0.976,-0.312 (inactive),-0.219,-0.502,-0.304,0.047,-0.506,1.45

# — PubChem BioAssay
